{
  "source": "PubChem BioAssay AID463173",
  "about": "(ICCB-Longwood Screening Facility, Harvard Medical School, 2010)",
  "note": "Screen size: about 52,000 compounds; about 4,300 (8.3%) were called active. The full list was thinned out, with actives kept by preference. Values without a mark were called inactive. No stated cut-off is given here; in the data, active means survival mostly below about 52% (no sharp cut-off); inactive means mostly above about 56%.",
  "data": [
    {"test_system": "DeltatarO mutant", "test": "S. aureus survival, RN4220 and DeltatarO strains – OD600, teichoic acid synthesis inhibitors, primary screen (AID 463173)", "details": "S. aureus RN4220 wild type/DeltatarO growth, OD600, 18 h, active compounds read low, screened at 18.75 µg/mL (by protocol)", "values": [
      {"smiles": "Cc1ccc(-n2ncc(C(=O)NC3CCCCC3)c2C2CCN(C(=O)OC(C)(C)C)CC2)cc1", "survival": "116%"},
      {"smiles": "CSc1ncc(C(=O)NCc2ccc(C)cc2)c(-c2ccccc2)n1", "survival": "0% (active)"},
      {"smiles": "CCn1c(-c2ccc(S(=O)(=O)N3CCOCC3)cc2)csc1=Nc1ccc(C)c(Cl)c1", "survival": "73%"},
      {"smiles": "CCc1ccccc1NS(=O)(=O)c1ccc2[nH]cc(C(=O)N(CC(C)C)CC(C)C)c(=O)c2c1", "survival": "84%"},
      {"smiles": "CCc1ccc(NC(=O)c2sc3nc(C)cc(C)c3c2NC(=O)c2ccccc2OC)cc1", "survival": "69%"},
      {"smiles": "O=C(Cn1c(=O)n(-c2ccc(Cl)cc2)c(=O)c2c3c(sc21)CCC3)c1ccc(F)cc1", "survival": "51%"},
      {"smiles": "O=c1cc(Nc2cccc(Br)c2)[nH]c(=O)[nH]1", "survival": "68%"},
      {"smiles": "CCOC(=O)c1ccc(N2C(=O)c3n[nH]c(-c4cccs4)c3C2c2cccc(O)c2)cc1", "note": "(centres undefined)", "survival": "-5% (active)"},
      {"smiles": "NC(=O)N/N=C/c1ccc(-c2ccc(Cl)cc2)o1", "survival": "87%"},
      {"smiles": "COc1ccc(CNC(=O)CSc2nc(-c3ccc(OC)c(OC)c3)cc(C(F)(F)F)n2)cc1", "survival": "72%"},
      {"smiles": "COc1cc(CN2CCc3nc(N4CCN(c5ccccc5F)CC4)ncc3C2)ccc1OC(C)C", "survival": "118%"},
      {"smiles": "CCCOc1ccc(-c2nonc2NC(=O)c2cc(OC)c(OC)c(OC)c2)cc1OCCC", "survival": "84%"},
      {"smiles": "CCc1nnc(NC(=O)c2nc(S(C)(=O)=O)ncc2Cl)s1", "survival": "66%"},
      {"smiles": "C1CCC(N2CCC(N3CCCCC3)CC2)CC1", "survival": "91%"},
      {"smiles": "Cc1cccc(C)c1Nc1c(-c2ccccc2Cl)nc2cnccn12", "survival": "97%"},
      {"smiles": "COc1ccc(N2CCN(CCCNC(=O)c3c(C)nn(-c4ccc(F)cc4)c3-n3cccc3)CC2)cc1", "survival": "71%"},
      {"smiles": "COc1ccc(S(=O)(=O)c2cnc3ccc(Cl)cc3c2N2CCCCC2C)cc1", "note": "(centres undefined)", "survival": "134%"},
      {"smiles": "N#CC1=C(N)OC2=C(CCc3ccccc32)C1c1ccccc1", "note": "(centres undefined)", "survival": "2% (active)"},
      {"smiles": "COc1ccc(CNC(=O)c2ccc3c(c2)N(Cc2ccccc2)C(=O)c2ccccc2S3(=O)=O)cc1", "survival": "83%"},
      {"smiles": "Cc1c(C(=O)NCc2cccc(Br)c2)oc2ccc3c(c12)C(=O)CC(C)(C)O3", "survival": "61%"},
      {"smiles": "CN1CCc2nc3sc(C(=O)Nc4c(F)cccc4F)c(N)c3cc2C1", "survival": "153%"},
      {"smiles": "O=S(=O)(NCCc1nnc2ccc(SCc3c(F)cccc3Cl)nn12)c1ccccc1", "survival": "58%"},
      {"smiles": "COc1ccc(S(=O)(=O)N(CCc2ccccc2)CC(=O)Nc2cc(C)ccc2C)cc1", "survival": "48%"},
      {"smiles": "CCn1c(CN2CCCCC2)nc2cc(NC(=O)c3ccc([N+](=O)[O-])cc3)ccc21", "survival": "90%"},
      {"smiles": "O=C(Nc1ccc2nc(SCC(=O)N3CCCC3)sc2c1)c1cccc(Cl)c1", "survival": "52%"},
      {"smiles": "CCCNC(=O)CSc1nc2ccccc2nc1Cc1ccc(Cl)cc1", "survival": "74%"},
      {"smiles": "Cc1ccc(C)c(NC(=O)C(=O)NCCc2csc3nc(-c4ccccc4C)nn23)c1", "survival": "109%"},
      {"smiles": "COc1ccc(-c2cc(C(=O)Nc3c(C)nn(Cc4ccc(F)cc4)c3C)no2)cc1OC", "survival": "59%"},
      {"smiles": "CCc1ccc(C(=O)COC(=O)C(NC(=O)C2CCC(C)CC2)C(C)C)cc1", "note": "(centres undefined)", "survival": "72%"},
      {"smiles": "CCNC(=O)Cc1ccc(NC(=O)N2CCCCc3ccccc32)cc1", "survival": "74%"},
      {"smiles": "COc1ccc(OCC(O)Cn2c(C(C)C)nc3ccccc32)cc1", "note": "(centres undefined)", "survival": "88%"},
      {"smiles": "COCCCNC(=O)c1ccc(-n2c(-c3ccccc3)cc3c2CCCCC3)cc1", "survival": "39% (active)"},
      {"smiles": "O=C(COc1ccc([N+](=O)[O-])cc1)N1CCC(c2nc3ccccc3s2)CC1", "survival": "82%"},
      {"smiles": "CCOC(=O)c1sc2ccccc2c1S(=O)(=O)Nc1c(C)cccc1C", "survival": "70%"},
      {"smiles": "COc1ccc(NC(=O)c2c(NC(=O)COc3ccccc3)sc3c2CCC(C(C)(C)C)C3)cc1", "note": "(centres undefined)", "survival": "75%"},
      {"smiles": "COc1ccc(Br)cc1Cn1nnc(C(=O)Nc2ccc(C)cc2C)c1N", "survival": "48%"},
      {"smiles": "Cc1ccc(-n2c(=O)cc(N3CCN(c4ccccc4Cl)CC3)[nH]c2=O)cc1", "survival": "25% (active)"},
      {"smiles": "COc1ccc(NC(=O)CCCn2c(=O)c3cccn3c3cccnc32)cc1Cl", "survival": "87%"},
      {"smiles": "Cc1cc(C)c(C(=O)Nc2ccccc2)c(SCC(=O)Nc2ccc(Br)cc2C)n1", "survival": "38% (active)"},
      {"smiles": "CN(C)c1ccc(NC(=O)Cn2nnc3sc4c(c3c2=O)CCC(C(C)(C)C)C4)cc1", "note": "(centres undefined)", "survival": "79%"},
      {"smiles": "CCN(CC)c1nc(-c2ccccc2Cl)c2cc(Br)ccc2n1", "survival": "55%"},
      {"smiles": "COc1ccccc1Cc1nc2ccccc2nc1SCC(=O)NCc1ccccc1Cl", "survival": "135%"},
      {"smiles": "COC(=O)c1sc(N)c(C#N)c1C", "survival": "74%"},
      {"smiles": "COc1cc(CNC(=O)c2ccc3c(c2)N(C)C(=O)C2CCCCN32)cc(OC)c1OC", "note": "(centres undefined)", "survival": "69%"},
      {"smiles": "Cc1ccccc1NC(=O)CSc1nc2ccc(NC(=O)c3cccs3)cc2s1", "survival": "91%"},
      {"smiles": "CC1(C)Cc2[nH]c(=S)c(C#N)cc2CO1", "survival": "88%"},
      {"smiles": "CC(C)c1ccc(N2C(=O)N(Cc3ccccc3Cl)c3ccccc3S2(=O)=O)cc1", "survival": "86%"},
      {"smiles": "COc1ccc2oc(-c3cccc(NC(=O)c4ccc(C#N)cc4F)c3)nc2c1", "survival": "79%"},
      {"smiles": "CCOc1ccc(-c2nnc(SCC(=O)Nc3cccc(OC)c3)nc2-c2ccc(OCC)cc2)cc1", "survival": "0% (active)"},
      {"smiles": "O=C(CCc1ccccc1)NCc1ccc2c(c1)CCN2C(=O)c1ccc(Cl)cc1", "survival": "77%"},
      {"smiles": "Cc1ccc(NC(=O)c2ccc(CN3CC(=O)N4CCCCC4C3=O)cc2)cc1", "note": "(centres undefined)", "survival": "-5% (active)"},
      {"smiles": "CCOC(=O)c1cc2occc2n1CCc1ccccc1", "survival": "101%"},
      {"smiles": "Cc1cccc(Cn2c(CNC(=O)c3ccccc3)nc3ccccc32)c1", "survival": "64%"},
      {"smiles": "CCOC(=O)c1c(C)[nH]c(CCC(=O)NCc2cc(Br)ccc2OC)c1C", "survival": "115%"},
      {"smiles": "CCOc1ccc(CCNC(=O)CCc2c(C)nc3c(-c4ccccc4)c(C)nn3c2C)cc1OCC", "survival": "70%"},
      {"smiles": "O=C(CCC(=O)N1CC2CCCN2c2ccccc21)NCc1cccc(Cl)c1", "note": "(centres undefined)", "survival": "37% (active)"},
      {"smiles": "Cc1ccc(-c2nnn3c2nc(NC2CCC(C)CC2)c2ccccc23)cc1", "note": "(centres undefined)", "survival": "-4% (active)"},
      {"smiles": "COc1ccc(NC(=O)c2sc3nc4c(cc3c2N)CN(Cc2ccccc2)CC4)c(OC)c1", "survival": "47% (active)"},
      {"smiles": "Cn1c(NCCN)nc2c1c(=O)n(Cc1ccccc1)c(=O)n2C", "survival": "50%"}
    ]}
  ]
}
